Test in all cases: NCI-60 one-dose screen, 48 h (100 = growth as untreated, 0 = no growth, -100 = all killed)
Common to all, as to settings: 10 µM unless noted

Test [1] deals with NCI-H23 lung.
The test system of test [2] is NCI-H226 lung.
Test [3] relates to NCI-H322M lung.
For test [4], the system named is HOP-62 NSCLC.
Test [5] has as its system NCI-H460 lung.
The test system of test [6] is HOP-92 NSCLC.
Test [7] has as its system NCI-H522 lung.
The test system of test [8] is A549/ATCC NSCLC.
Test [9] concerns 786-0 renal.
The subject of test [10] is COLO 205 colon.
The subject of test [11] is DU-145 prostate.
Test [12] deals with K-562 leukemia.
The test system of test [13] is MALME-3M melanoma.
For test [14], the system named is MDA-MB-231 breast.
Test [15] deals with RXF 393 renal.
Test [16] deals with SF-268 CNS.
The test system of test [17] is SF-295 CNS.
Test [18] relates to SF-539 CNS.
Test [19] concerns UACC-257 melanoma.
Test [20] deals with M14 melanoma.

Compounds without any hit were thinned out: in the full panel of roughly 83,000, 20% have a hit.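 Plates (96-well) were seeded with cells, treated with compound at one concentration, and incubated for 48 hours before percent growth was determined.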 A number with no mark means an inactive call. Calls of active or inactive are those of the source. How the source made its calls: active means growth percent below 10; inactive means the rest.

Regarding `COc1ccc(NC(=O)Nc2ccc(Nc3nc(C)cc(Nc4ccc(C)cc4)n3)cc2)cc1`, the growth in [1] was -57.2% (active); in test [2] it was -71.4% (active); in test [3], -74.7% (active); in test [4], -94.1% (active); in test [5], -74.2% (active); in [6], -54.1% (active). The growth in [7] is -74.8% (active); in test [8], -83% (active); in test [9], -93.8% (active); in test [10], -78.7% (active); in test [11], -95.8% (active); in test [12], -60.9% (active). The growth in test [13] was -78.7% (active); in test [14], -75.8% (active); in [15], -80.7% (active); in test [16], -67.9% (active); in test [17] it was -66% (active); in test [18], -89.5% (active). Moreover, the figures for the growth in [19] and in [20] were -87.8% (active) and -82.9% (active), respectively.

Regarding `N#Cc1ccc(N2Cc3cc(Cl)ccc3OC3=C2C(=O)N(Cc2ccccc2)C3=O)cc1`, the growth in test [1] was 10.8%; in test [2], 100%; in test [3], 96.3%; in [4], 59%; in test [5] it was 34.7%; in [6] it was -63.8% (active). Moreover, the growth in [7] is -57.2% (active); in test [8], 66.3%; in test [9] it was -82.4% (active); in test [10], -69.2% (active); in [11], -75.7% (active); in test [12], -22.3% (active). Besides, the growth in [13] was -64.4% (active); in test [14] it was -15.9% (active); in test [15] it was -79.8% (active); in test [16], -43.3% (active); in test [17] it was 69.4%; in test [18], -60.3% (active). For the same molecule, the growth in test [19] is -56.1% (active); in test [20], -35.7% (active).

For `O=C(CN1N=C(c2ccc(F)cc2)CCC1=O)Nc1nc2ccccc2s1`, the growth in test [1] was -26.2% (active); in [2] it was 41.7%; in test [3], 95.1%; in test [4], -23.7% (active); in test [5] it was 51.3%; in test [6] it was -77.1% (active). For the same molecule, the growth in test [7] is -73.5% (active); in [8], -48.8% (active); in test [9], -90.2% (active); in test [10] it was 87.2%; in test [11] it was 84.6%; in [12], 30.1%. Also, the growth was -70.4% (active) in test [13]; -85.5% (active) in [14]; 45.8% in test [15]; 48% in test [16]; -46.9% (active) in test [17]; -82.6% (active) in test [18]. Besides, the values for the growth in [19] and in test [20] were 88.1% and 41.4%, respectively.

Consider `CCc1n(Cc2ccc3ccccc3c2)c2ccccc2[n+]1Cc1ccc2ccccc2c1`, for which the growth in [1] was 28.8%; in [2], 64.9%; in [3] it was 90.7%; in [4], 81.3%; in test [5] it was 53.6%; in test [6] it was 21.8%. Also, the growth in [7] was 12.1%; in test [8] it was 74.2%; in [9] it was 89%; in test [10], 25%; in test [11], 67.7%; in test [12], 35.3%. Further, the growth in test [13] was 54.1%; in test [14], 60.3%; in test [15], 94.1%; in [16] it was 64.7%; in test [17] it was 93.3%; in [18], 68.8%. For the same molecule, the growth in test [19] was 59%; in test [20], 48.7%.

For the molecule `COc1ccc(C(=S)c2cc(OC)c(OC)c(OC)c2)cc1OC(=O)CCl`, the growth is 31.4% in test [1]; 103% in test [2]; 42.4% in test [3]; 30.9% in test [4]; 7.23% (active) in test [5]; 54.8% in [6]. The growth is 12.9% in test [7]; 21.2% in test [8]; 27.4% in test [9]; 16.7% in [10]; 9.36% (active) in test [11]; 10.2% in test [12]. The growth in [13] is 74.2%; in test [14] it was 32.9%; in [15], 44.7%; in test [16] it was 39.3%; in [17] it was 14.7%; in test [18] it was 9.83% (active). Moreover, the growth in test [19] is 56.7%; in test [20], 12.6%.

For `COc1cc(C(C)c2ccc3c(ccn3C)c2)cc(OC)c1OC` (stereo not given), the growth in [1] was 29.3%; in [2] it was 67.2%; in test [3], 42.8%; in test [4], 29.4%; in [5], 2.89% (active); in test [6] it was 48.2%. For the same molecule, the growth was 11.3% in test [7]; 16.3% in test [8]; 22.6% in test [9]; -56.6% (active) in test [10]; -15.3% (active) in test [11]; 6.54% (active) in test [12]. Further, the growth in [13] is 68%; in test [14], 28.1%; in test [15], 53.1%; in test [16] it was 31.4%; in test [17], 15.5%; in test [18], -6.4% (active). The growth in test [19] is 61%; in test [20], 11.3%.

Turning to `COc1ccc(OCC(=O)OC(C)C)cc1`, the growth in test [1] is 90.6%; in test [2] it was 95.3%; in test [3], 94%; in test [4] it was 101%; in test [5] it was 105%; in [6], 104%. The growth in test [7] was 97.9%; in test [8] it was 102%; in [9] it was 104%; in test [10], 104%; in test [11], 101%; in [12], 98.7%. Besides, the growth in test [13] was 91.1%; in test [14], 98.1%; in test [15] it was 80.5%; in [16], 92.5%; in [17], 96.6%; in test [18], 98%. Besides, the growth in test [19] is 97.7%; in [20] it was 98.6%.

Take `C#C[C@@]1(O)[C@@H](CO)O[C@@H](n2ccc3c(N)ncnc32)[C@@H]1O`: the growth in test [1] is -20.7% (active); in test [2], -54.4% (active); in [3], 14.5%; in test [4] it was 4.56% (active); in [5], 0.612% (active); in test [6], -15.8% (active). The growth in test [7] was -18.4% (active); in test [8] it was -19.4% (active); in test [9], 4.14% (active); in [10] it was -55.2% (active); in test [11], 3.75% (active); in test [12] it was 4.79% (active). For the same molecule, the growth in [13] is -13.2% (active); in test [14], -14.7% (active); in test [15] it was -33.6% (active); in [16], 9.98% (active); in [17], 5.82% (active); in test [18], 8.04% (active). Further, the growth in [19] is 17.3%; in [20] it was -38.6% (active).

The values are drawn from PubChem BioAssay (NCI).
